For assay [1], the target named is Progesterone receptor (Homo sapiens) (UniProt P06401). Put plainly: qHTS assay to identify small molecule agonists of the progesterone receptor (PR) signaling pathway (AID 1346784; calls by dose curve; further: nearly all actives have a fitted effect of over 30% in size). In a few lines:
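Using charcoal-stripped serum (2%) to limit endogenous steroids, PR-UAS-bla HEK 293T cells received compounds for 16 hr at 37C after 6 hr plating; beta-lactamase FRET fluorescence was recorded following 2 hr substrate loading at room temperature.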
(Quantitative high-throughput screening tests each substance at several concentrations.)

For assay [2] the target is unchanged. Put plainly: qHTS assay to identify small molecule antagonists of the progesterone receptor (PR) signaling pathway (AID 1346795; active means well fitted inhibition curve with a large enough effect in the signal ratio in the repeat runs, not every such curve was filed as active; the % refers to the signal ratio). In a few lines: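 Inhibition of R5020-induced (1 nM final) beta-lactamase reporter signal in PR-UAS-bla HEK293T cells was scored by FRET fluorescence after overnight (16 hr) compound treatment.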
A short description of assay [3]: qHTS assay to identify small molecule antagonists of the progesterone receptor (PR) signaling pathway - cell viability counter screen (AID 1346798). Further: series mostly up to about 92 µM; nearly all actives have a fitted effect of over 50% in size. In a few lines: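 ATP content as viability readout: CellTiter-Glo luminescence, 30 min room temperature, in PR-UAS-bla HEK293T cells after 16 hr compound/R5020 treatment at 37C and 5% CO2.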
Assay [4] can be described thus: qHTS assay to identify small molecule agonists of the progesterone receptor (PR) signaling pathway - cell viability counter screen (AID 1346799; calls by dose curve; further: nearly all actives have a fitted effect of over 45% in size; further: potency means the concentration at half of the fitted maximal effect). In a few lines:
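Cytotoxicity in PR-bla HEK293T cells: 16 h compound, 37C; CellTiter-Glo added post-FRET read; luminescence after 30 min RT.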

Assay [5] in a line: qHTS assay to identify small molecule antagonists of the TGF-beta/Smad signaling pathway - cell viability counter screen (AID 1346824). Further: nearly all actives have a fitted effect of over 50% in size. In a few lines: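 SBE-bla HEK 293T cells, incubated overnight, then compound plus 0.25 ng/mL TGF-beta1 (stock added) for 5 hr at 37 C. Viability was read in the same wells by CellTiter-Glo luminescence after 30 min at room temperature.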
Assay [6] can be described thus: qHTS assay to identify small molecule agonists of the TGF-beta/Smad signaling pathway - cell viability counter screen (AID 1346829). Further: top concentration of the series differs between compounds; nearly all actives have a fitted effect of over 45% in size. In a few lines: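 SBE-bla HEK 293T cells plated overnight, compound exposure 5 hr at 37 C. Viability read in the same wells by CellTiter-Glo luminescence after 30 min at room temperature, following the beta-lactamase read.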
Assay [7] in a line: qHTS assay to identify small molecule agonists of the TGF-beta/Smad signaling pathway (AID 1346859; active means well fitted activation curve with a large enough effect in the signal ratio in the repeat runs, not every such curve was filed as active; the % refers to the signal ratio; further: series mostly up to about 77 µM). In a few lines: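 Stable Smad binding element-beta-lactamase HEK 293T cells; 5 hr compound exposure at 37 C under 5% CO2; 2 hr room-temperature substrate step; fluorescence excited at 405 nm, collected at 460 nm and 530 nm.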
The target in assay [8] is Thyrotropin-releasing hormone receptor (Homo sapiens) (UniProt P34981). The assay can be described thus: qHTS assay to identify small molecule antagonists of the thyrotropin-releasing hormone receptor (TRHR) signaling pathway (AID 1346877; active means well fitted inhibition curve with a large enough effect in the repeat runs, not every such curve was filed as active; further: series mostly up to about 51 µM). In a few lines:
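TRHR-expressing HEK293 cells loaded with calcium dye for 2 h at 37 C; compounds pre-incubated 5 min at room temperature before TRH challenge at 1 nM final. Intracellular calcium fluorescence read kinetically for 3 min; 15 concentrations in triplicate.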

Assay [9] has the same target. The assay can be described thus: qHTS assay to identify small molecule agonists of the thyrotropin-releasing hormone receptor (TRHR) signaling pathway (AID 1346891; calls by dose curve; further: series mostly up to about 58 µM). In a few lines:
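In 1536-format, 1500 TRHR-Hek293 cells per well grew 18 h, took up calcium dye for 2 h at 37 °C, received compound, and were read kinetically; 15-point titrations, triplicates.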

The nature of assay [10]: Human pregnane X receptor (PXR) small molecule agonists, qHTS cell viability counter screen (AID 1346977). Further: nearly all actives have a fitted effect of over 50% in size. In a few lines:
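Readout is CellTiter-Fluor fluorescence from PXR-Luc HepG2 cells. Plated cells rested 5hr, then were treated with compounds for 24hr at 37C and 5% CO2, with reagent present during the last hour.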

Assay [11] in a line: Caspase-3/7 induction in HepG2 cells by small molecules, qHTS assay (AID 1346978). Further: nearly all actives have a fitted effect of over 15% in size. In a few lines:
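Wild-type HepG2 cells, 2,000/well, settled 5 hr at 37 C and 5% CO2, then compound-treated for 17 hr; caspase-3/7 activity read by luminescent Caspase-Glo 3/7 after 30 min at room temperature.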

Assay [12] is described as follows: Caspase-3/7 induction in CHO-K1 cells by small molecules, qHTS cell viability counter screen (AID 1346979). Further: nearly all actives have a fitted effect of over 35% in size. In a few lines: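 To flag cytotoxic compounds, treated CHO-K1 wild-type cells were given CellTiter-Fluor at 16hr and read fluorescently after 1hr at 37C; the caspase-3/7 luminescence was measured in these same wells.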
Assay [13] can be described thus: Caspase-3/7 induction in CHO-K1 cells by small molecules, qHTS assay (AID 1346980). Further: nearly all actives have a fitted effect of over 15% in size. In a few lines: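 Wild-type CHO-K1 cells exposed to compounds for 17hr at 37 C, 5% CO2. Caspase-3/7 activity then measured by Caspase-Glo 3/7 luminescence after 30min at room temperature.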
A short description of assay [14]: Caspase-3/7 induction in HepG2 cells by small molecules, qHTS cell viability counter screen (AID 1346981). Further: series mostly up to about 92 µM; nearly all actives have a fitted effect of over 30% in size. In a few lines:
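Wild-type HepG2 cells, 2,000/well, settled 5 hr at 37 C, 5% CO2 before compound addition. Viability read by CellTiter-Fluor fluorescence, reagent added after 16 hr compound exposure, then 1 hr at 37C, in the same wells as the caspase read.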

Assay [15] addresses Cytochrome P450 2C19 (Homo sapiens) (UniProt P33261). The assay can be described thus: Cytochrome P450 Family 2 Subfamily C Member 19 (CYP2C19) small molecule antagonists: luciferase reporter qHTS assay (AID 1671197). Further: nearly all actives have a fitted effect of over 65% in size. Further: potency means the concentration at half of the fitted maximal effect. In a few lines: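 P450-Glo CYP2C19 system: enzyme-substrate mix with compound 10 min at room temperature, then NADPH regeneration solution, 1 h at 37C. Proluciferin-to-luciferin conversion detected by luminescence after 20 min with detection reagent; ketoconazole as positive control.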
(Reporter assays use an easily measured gene product as a stand-in for the process of interest.)

In assay [16] the target is Nuclear receptor subfamily 1 group I member 2 (Homo sapiens) (UniProt O75469). The assay can be described thus: Human pregnane X receptor (PXR) small molecule agonists, qHTS assay (AID 1346982). Further: nearly all actives have a fitted effect of over 35% in size. In a few lines:
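PXR-Luc HepG2 reporter cells (CYP3A4-driven luciferase) in 5% charcoal-stripped FBS medium, plated 5 h before compound addition, then treated 24 h at 37C. Luciferase read by ONE-Glo luminescence after 30 min at room temperature.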

In assay [17] the target is Cytochrome P450 2D6 (Homo sapiens) (UniProt P10635). Put plainly: Cytochrome P450 Family 2 Subfamily D Member 6 (CYP2D6) small molecule antagonists: luciferase reporter qHTS assay (AID 1671196). Further: nearly all actives have a fitted effect of over 50% in size. Further: potency means the concentration at half of the fitted maximal effect. In a few lines: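 Cell-free P450-Glo system: CYP2D6 with proluciferin substrate was pre-incubated with compound for 10 min, then reacted with NADPH regeneration for 1 h at room temperature. Luciferin product was detected after 20 min, and data were reported as relative luminescence units.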
Sequence of Cytochrome P450 2D6 (Homo sapiens) (P10635 whole entry, looked up): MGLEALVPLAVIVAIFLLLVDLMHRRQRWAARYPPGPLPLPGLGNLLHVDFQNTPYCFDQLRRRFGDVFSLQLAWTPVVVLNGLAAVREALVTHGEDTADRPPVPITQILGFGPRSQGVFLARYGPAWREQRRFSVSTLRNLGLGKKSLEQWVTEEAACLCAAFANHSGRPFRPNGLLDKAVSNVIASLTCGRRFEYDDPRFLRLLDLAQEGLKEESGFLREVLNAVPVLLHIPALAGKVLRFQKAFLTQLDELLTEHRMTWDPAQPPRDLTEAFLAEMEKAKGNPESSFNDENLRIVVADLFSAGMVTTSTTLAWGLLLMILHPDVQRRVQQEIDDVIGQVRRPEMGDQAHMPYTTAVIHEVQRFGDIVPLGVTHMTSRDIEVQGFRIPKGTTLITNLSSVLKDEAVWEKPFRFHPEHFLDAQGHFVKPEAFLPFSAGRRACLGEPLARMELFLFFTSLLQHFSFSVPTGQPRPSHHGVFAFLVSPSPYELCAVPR

SMILES strings stand for the structures. Values without a mark were called inactive. Results filed as inconclusive are left out. Calls of active or inactive are those of the source. Unless noted, the call rests on the fitted dose curve; in most records, active means well fitted curve in the direction sought with a large enough effect in the repeat runs; inconclusive means weak or mixed curves; inactive means no such curve, though single readings can be large; an effect the other way counts as inactive or inconclusive.

Sequence of Nuclear receptor subfamily 1 group I member 2 (Homo sapiens) (O75469 whole entry, looked up): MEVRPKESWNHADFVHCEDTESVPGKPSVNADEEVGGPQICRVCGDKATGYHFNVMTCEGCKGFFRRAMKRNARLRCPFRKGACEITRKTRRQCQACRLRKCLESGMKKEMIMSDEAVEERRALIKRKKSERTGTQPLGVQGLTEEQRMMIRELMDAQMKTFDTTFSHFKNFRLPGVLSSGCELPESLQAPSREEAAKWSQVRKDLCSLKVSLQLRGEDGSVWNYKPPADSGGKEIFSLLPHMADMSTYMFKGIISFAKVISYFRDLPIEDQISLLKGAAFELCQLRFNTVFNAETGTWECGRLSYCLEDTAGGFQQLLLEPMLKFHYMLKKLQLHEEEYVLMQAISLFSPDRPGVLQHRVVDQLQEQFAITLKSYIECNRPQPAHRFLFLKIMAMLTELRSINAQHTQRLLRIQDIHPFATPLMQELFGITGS
Sequence of Cytochrome P450 2C19 (Homo sapiens) (P33261 whole entry, looked up): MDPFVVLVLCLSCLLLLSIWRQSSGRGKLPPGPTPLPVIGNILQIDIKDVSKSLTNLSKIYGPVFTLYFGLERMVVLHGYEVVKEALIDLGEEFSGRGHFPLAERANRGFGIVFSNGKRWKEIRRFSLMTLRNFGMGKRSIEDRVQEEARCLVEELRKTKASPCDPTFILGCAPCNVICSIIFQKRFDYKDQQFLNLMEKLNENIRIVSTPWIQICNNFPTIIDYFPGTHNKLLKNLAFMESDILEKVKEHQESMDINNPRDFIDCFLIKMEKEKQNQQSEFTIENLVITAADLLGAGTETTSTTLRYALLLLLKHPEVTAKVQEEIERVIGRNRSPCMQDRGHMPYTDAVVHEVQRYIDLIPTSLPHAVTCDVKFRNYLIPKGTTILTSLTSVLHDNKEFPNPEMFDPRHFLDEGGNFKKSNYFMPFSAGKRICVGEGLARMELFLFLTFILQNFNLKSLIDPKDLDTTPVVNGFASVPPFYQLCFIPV
Sequence of Progesterone receptor (Homo sapiens) (P06401 whole entry, looked up): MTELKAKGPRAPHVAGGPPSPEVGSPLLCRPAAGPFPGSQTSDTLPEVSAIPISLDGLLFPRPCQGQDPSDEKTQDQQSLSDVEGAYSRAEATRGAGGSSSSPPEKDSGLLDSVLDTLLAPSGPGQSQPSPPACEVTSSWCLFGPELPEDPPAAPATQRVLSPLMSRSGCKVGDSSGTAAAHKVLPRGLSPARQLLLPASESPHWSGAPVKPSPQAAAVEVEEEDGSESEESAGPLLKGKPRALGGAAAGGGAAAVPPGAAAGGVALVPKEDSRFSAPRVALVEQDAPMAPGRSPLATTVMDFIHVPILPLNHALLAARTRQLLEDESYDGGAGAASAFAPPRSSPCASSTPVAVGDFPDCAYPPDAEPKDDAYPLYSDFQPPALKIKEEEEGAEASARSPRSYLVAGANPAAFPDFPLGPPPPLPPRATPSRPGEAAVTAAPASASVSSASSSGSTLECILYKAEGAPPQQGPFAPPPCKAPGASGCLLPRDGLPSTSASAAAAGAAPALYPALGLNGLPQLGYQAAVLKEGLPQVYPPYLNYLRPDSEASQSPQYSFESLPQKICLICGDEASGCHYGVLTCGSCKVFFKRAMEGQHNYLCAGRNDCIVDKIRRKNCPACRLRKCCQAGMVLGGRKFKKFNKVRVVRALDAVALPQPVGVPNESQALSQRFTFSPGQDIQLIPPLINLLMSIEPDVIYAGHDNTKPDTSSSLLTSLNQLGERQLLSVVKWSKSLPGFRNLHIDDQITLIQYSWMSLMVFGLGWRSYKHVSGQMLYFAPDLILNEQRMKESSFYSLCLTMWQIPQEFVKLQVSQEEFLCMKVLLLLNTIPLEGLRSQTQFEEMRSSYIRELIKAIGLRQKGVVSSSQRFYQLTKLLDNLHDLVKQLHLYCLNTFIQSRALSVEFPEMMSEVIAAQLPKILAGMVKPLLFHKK
Sequence of Thyrotropin-releasing hormone receptor (Homo sapiens) (P34981 whole entry, looked up): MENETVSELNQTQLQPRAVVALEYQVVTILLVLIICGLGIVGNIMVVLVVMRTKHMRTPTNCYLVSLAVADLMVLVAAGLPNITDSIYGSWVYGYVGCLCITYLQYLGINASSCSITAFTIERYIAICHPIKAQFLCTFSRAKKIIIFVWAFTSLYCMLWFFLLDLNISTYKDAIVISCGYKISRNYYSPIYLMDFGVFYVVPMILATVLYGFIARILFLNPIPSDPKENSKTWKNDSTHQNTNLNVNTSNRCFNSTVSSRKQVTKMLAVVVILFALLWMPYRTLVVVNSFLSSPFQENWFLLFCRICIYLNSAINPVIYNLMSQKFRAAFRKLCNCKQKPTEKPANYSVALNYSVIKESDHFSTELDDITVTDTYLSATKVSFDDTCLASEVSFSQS

As for `CCCC(CC)CCCCCCCN` (stereo not drawn), the result in assay [1] was inactive. Moreover, the Potency entry in assay [2], in assay [3], in [5], in [6], in [7] and in assay [8] was “inactive” each time. Also, the Potency entry in assay [9], in assay [10], in assay [11], in assay [12], in assay [13] and in assay [14] was “inactive” each time. Also, the values for the Potency in assay [4] and in [15] were 28 µM (active) and 0.365 µM (active), respectively.

On to `O=CC1CC1`, for which the call in assay [1] was inactive. For the same compound, the Potency entry in [2], in [3], in [4], in assay [5], in [6] and in [7] was “inactive” throughout. Also, the Potency result in assay [8], in assay [9], in assay [10], in assay [11], in assay [12] and in [13] was “inactive” each time. Further, the Potency entry in assay [14], in assay [16], in assay [17] and in assay [15] was “inactive” throughout.

For `CO[Si](CCCNCCNCCN)(OC)OC`, in assay [1], the compound was classed as inactive. Moreover, the Potency result in [2], in [3], in [4], in [5], in assay [6] and in [7] was “inactive” throughout. Besides, the Potency result in assay [8], in [9], in [10], in assay [11], in [12] and in assay [13] was “inactive” in each case. In addition, the Potency result in assay [16] and in assay [15] was “inactive” throughout.

Consider `CC1=CP(=O)(c2ccccc2)CC1` (stereo not drawn), for which, in assay [1], the compound was called inactive. The Potency entry in assay [2], in assay [3], in assay [4], in assay [5], in assay [6] and in assay [7] was “inactive” throughout. Also, the Potency entry in assay [8], in assay [9], in [10], in [11], in assay [12] and in assay [13] was “inactive” throughout. The Potency entry in [14], in assay [16], in assay [17] and in assay [15] was “inactive” in each case.

With `CCCCCCS`, the result in assay [1] was inactive. For the same compound, the Potency result in assay [2], in [3], in assay [4], in assay [5], in assay [6] and in [7] was “inactive” in each case. Besides, the Potency entry in [8], in [9], in assay [10], in assay [11], in assay [12] and in assay [13] was “inactive” throughout. Moreover, the Potency result in [14], in [16] and in assay [17] was “inactive” throughout.

Turning to `Cn1cccc1`, the compound was called inactive in assay [1]. For the same compound, the Potency entry in assay [2], in [3], in assay [4], in assay [5], in assay [6] and in assay [7] was “inactive” each time. Further, the Potency entry in [8], in assay [9], in assay [10], in assay [11], in [12] and in assay [13] was “inactive” each time. Besides, the Potency result in assay [16] and in assay [15] was “inactive” each time.

For `COc1cccc(OC)c1O`, the compound was classed as inactive in assay [1]. Further, the Potency entry in assay [2], in assay [3], in assay [4], in assay [5], in assay [6] and in [7] was “inactive” in each case. For the same compound, the Potency entry in assay [8], in assay [9], in [10], in assay [11], in assay [12] and in assay [13] was “inactive” each time. Also, the Potency entry in [14] and in assay [16] was “inactive” in each case. The Potency in assay [17] was 6.33 µM (active); in assay [15] it was 39.9 µM (active).

Regarding `CCOC(OCC)C(=O)c1ccccc1`, the compound was called inactive in [1]. In addition, the Potency entry in assay [2], in assay [3], in assay [4], in assay [5], in assay [6] and in assay [7] was “inactive” in each case. Besides, the Potency entry in assay [8], in assay [9], in assay [10], in [11], in assay [12] and in [13] was “inactive” each time. For the same compound, the Potency result in assay [16], in assay [17] and in assay [15] was “inactive” in each case.

The values above are taken from PubChem BioAssay (Tox21).
